The source made the active and inactive calls. Calls follow the shape of the full dose curve.

Test in all cases: Confirmatory Screen for Target Class Profiling of Small Molecule Inhibitors of Methyltransferases (AID 1745852); as to activity change, negative = inhibition: % is scaled to controls: 0 for no effect and ±100 for the full control effect
For assay [1], the target named is Catechol O-methyltransferase (Homo sapiens) (UniProt P21964). Conditions: MTase-Glo luminescence, SAH detection, recombinant enzyme; measured here: COMT max response; stronger effect = lower value.
Assay [2] has as its target Guanidinoacetate N-methyltransferase (Homo sapiens) (UniProt Q14353). Conditions: MTase-Glo luminescence, SAH detection, recombinant enzyme; activity change, negative = inhibition: at 57.3 µM (top of the series) unless noted; series mostly up to 57.3 µM.
Assay [3] addresses Nicotinamide N-methyltransferase (Homo sapiens) (UniProt P40261). Conditions: MTase-Glo luminescence, SAH detection, recombinant enzyme; measured here: NNMT max response; stronger effect = lower value.
Assay [4] addresses Phenylethanolamine N-methyltransferase (Homo sapiens) (UniProt P11086). Particulars: MTase-Glo luminescence, SAH detection, recombinant enzyme; measured here: PNMT max response; stronger effect = lower value.
Potency is read from the fitted curve at half-maximal effect.

Nicotinamide N-methyltransferase (Homo sapiens), sequence (P40261 whole entry, looked up): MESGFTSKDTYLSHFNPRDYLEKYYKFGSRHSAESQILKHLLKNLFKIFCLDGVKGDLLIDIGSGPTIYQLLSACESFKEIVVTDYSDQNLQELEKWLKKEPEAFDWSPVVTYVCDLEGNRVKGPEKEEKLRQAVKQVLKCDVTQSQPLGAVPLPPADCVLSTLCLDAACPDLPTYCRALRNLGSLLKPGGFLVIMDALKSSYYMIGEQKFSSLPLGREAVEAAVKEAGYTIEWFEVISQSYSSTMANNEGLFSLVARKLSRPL
Catechol O-methyltransferase (Homo sapiens), sequence (P21964 whole entry, looked up): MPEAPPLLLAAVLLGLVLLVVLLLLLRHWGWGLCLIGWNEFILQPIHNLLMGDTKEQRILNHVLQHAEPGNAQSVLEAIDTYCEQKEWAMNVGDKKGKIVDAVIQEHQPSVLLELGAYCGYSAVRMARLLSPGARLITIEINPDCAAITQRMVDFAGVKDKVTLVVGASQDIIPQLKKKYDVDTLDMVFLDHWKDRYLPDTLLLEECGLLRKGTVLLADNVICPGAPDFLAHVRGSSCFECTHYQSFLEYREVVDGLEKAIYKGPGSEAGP
Phenylethanolamine N-methyltransferase (Homo sapiens), sequence (P11086 whole entry, looked up): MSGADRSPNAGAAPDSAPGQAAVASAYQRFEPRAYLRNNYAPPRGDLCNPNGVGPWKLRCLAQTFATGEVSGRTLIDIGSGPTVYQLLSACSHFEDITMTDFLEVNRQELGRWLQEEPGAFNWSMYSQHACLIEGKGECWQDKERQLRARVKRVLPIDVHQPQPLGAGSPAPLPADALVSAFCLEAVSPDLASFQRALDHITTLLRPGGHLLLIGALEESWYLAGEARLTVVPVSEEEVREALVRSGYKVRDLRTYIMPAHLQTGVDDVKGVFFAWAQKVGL

With `COc1ccc(NC(=O)C(C)(C)Oc2nn(CC3CC3)c3ccc(CN4CCCC4)cc23)cc1`, the activity in assay [1] is 8.52%; in assay [3], 5.5%; in assay [4], 9.18%. Also, the activity change, negative = inhibition in assay [2] is 9.81%.

As for `CC1(C(=O)NC2CCCC2)Cn2c(c(-n3cccc3)c3ccccc32)C(=O)N1Cc1ccccn1` (stereo unspecified), the activity in assay [1] is 1.3%; in assay [3], -46.2%; in assay [4], 0%. In addition, the activity change, negative = inhibition in assay [2] was 1.85%.

In the case of `CCN(CC)Cc1cnc2c(C(=O)N3CCCN4CCC[C@H]4C3)cnn2c1`, the activity in assay [1] is -42.2%; in assay [3] it was 12.3%; in assay [4], 8.45%. In addition, the activity change, negative = inhibition in assay [2] stood at 7.01%.

Take `COc1cccc(-c2cccc(C(=O)N3C[C@H](CO)C[C@H](CN(C)C)C3)c2)c1`: the figures for the activity in assay [1], in assay [3] and in assay [4] were 7.14%, 0.542% and 4.94%, respectively. Also, the activity change, negative = inhibition in assay [2] is 2.08%.

As for `COc1ccc(CCNC(=O)c2ccc3c(=O)[nH]c4c(C(=O)NC5CCCC5)sc(=S)n4c3c2)cc1OC`, the values for the activity in assay [1], in assay [3] and in assay [4] were -35.3%, -49.2% and -23%, respectively. In addition, in assay [2], the Potency was 24.1 µM (active).

Consider `Cc1ccc2c(c1)c(-n1cccc1)c1n2CC(C)(C(=O)NCCC(C)C)N(Cc2cccnc2)C1=O` (stereo unspecified), for which the activity in assay [1] is 4.4%; in assay [3] it was -51.8%; in assay [4], 0%. Also, the activity change, negative = inhibition in assay [2] is 0%.

For `CN(C)CCOCC1(C)COc2ccc(C(=O)Nc3ccc4[nH]ccc4c3)cc2N1` (stereo unspecified), the activity worked out at 1.58% in assay [1], 2.73% in assay [3] and 0.534% in assay [4]. Further, the activity change, negative = inhibition in assay [2] amounted to 9.89% [at 85.7 µM].

With `CC(C)c1nccn1CCCNc1nc(-c2ccncc2)nc2c1cnn2C`, the activity in assay [1] is -28.8%; in assay [3] it was -20.9%; in assay [4] it was -44.2%. Moreover, the activity change, negative = inhibition in assay [2] is -15.2%.

For `O=C(Cn1c(=O)oc2cc(S(=O)(=O)N3CCCC3)ccc21)NCCC1=CCCCC1`, the activity was -0.904% in assay [1], 1.35% in assay [3] and -61.9% in assay [4]. Also, the activity change, negative = inhibition in assay [2] was determined as 0.588%.

Regarding `CCC1CCCCN1CCCNC(=O)Cn1ccc2cc(S(=O)(=O)N3CCCCC3)ccc21` (stereo unspecified), the activity in assay [1] is 1.17%; in assay [3], -2.34%; in assay [4] it was -1.74%. In addition, the activity change, negative = inhibition in assay [2] amounted to 0%.

As to `Oc1ccc(NCCN2CCCC2)cc1`, the activity in assay [1] is -10.9%; in assay [3], -12.3%; in assay [4] it was -7.62%. The activity change, negative = inhibition in assay [2] is -14.6% [at 114 µM].

Regarding `CC(CNC(=O)c1nnn2c1c(=O)[nH]c1cc(F)ccc12)c1ccccc1` (stereo unspecified), the activity is -11.1% in assay [1], -18.2% in assay [3] and -15.8% in assay [4]. Also, in assay [2], the Potency was 0.271 µM (active).

Consider `COc1ccc(-c2n[nH]n3c2nc(=O)c2ccc(C(=O)NCc4ccc(OC)c(OC)c4)cc23)cc1`, for which the activity in assay [1] was -3.17%; in assay [3] it was 0.962%; in assay [4], 0.793%. Besides, the activity change, negative = inhibition in assay [2] came out at 0.217%.

In the case of `CN(CCCNC(=O)Cn1ccc2cc(S(=O)(=O)N3CCCCC3)ccc21)C1CCCCC1`, the results for the activity in assay [1], in assay [3] and in assay [4] were 1.24%, -1.2% and 0.276%, respectively. In assay [2], the activity change, negative = inhibition is 0.637%.

Values taken from PubChem BioAssay (NCATS).
